# Results reported in the antibiotic and cytotoxicity screens of Wong et al. (2023).
# Screen size: about 39,000 compounds; about 500 (1.3%) were called active. For the sample, actives were picked, then their nearest neighbours and some compounds at random.
# System: S. aureus RN4220
# Assay: growth inhibition call (relative growth <= 0.2)
# Conditions: 50 µM
row,SMILES,growth inhibition call
1,C[C@H](O)C#Cc1cnc2c(c1)C(=O)N([C@@H](C)CO)C[C@H](C)[C@@H](CN(C)C(=O)Nc1ccc(C(F)(F)F)cc1)O2,inactive
2,N[C@@H]1[C@H]2CN(c3nc4c(cc3F)c(=O)c(C(=O)O)cn4-c3ccc(F)cc3F)C[C@@H]12,active
3,CCC1OC(=O)C(C)C(OC2CC(C)(OC)C(O)C(C)O2)C(C)C(OC2OC(C)CC(N(C)C)C2O)C(C)(O)CC(C)C2NC(COCCOC)OC(C2C)C1(C)O (stereo not drawn),active
4,Cc1ccccc1C(OCCN(C)C)c1ccccc1.O=C(O)CC(O)(CC(=O)O)C(=O)O (stereo not drawn),inactive
5,Cc1noc(C)c1S(=O)(=O)N(C)C[C@@H]1OCCCC[C@H](C)Oc2ccc(NC(=O)Nc3cccc4ccccc34)cc2C(=O)N([C@H](C)CO)C[C@H]1C,inactive
6,CC(=O)OC[C@H]1O[C@@](COC(C)=O)(O[C@H]2O[C@H](COC(C)=O)[C@@H](OC(C)=O)[C@H](OC(C)=O)[C@H]2OC(C)=O)[C@@H](OC(C)=O)[C@@H]1OC(C)=O,inactive
7,NCc1cc2ccccc2s1,inactive
8,C[C@@]12CCC[C@](C)(C(=O)O[C@@H]3O[C@H](CO)[C@@H](O)[C@H](O)[C@H]3O)[C@@H]1CC[C@]13C[C@H](CC[C@@H]12)[C@](O)(CO)C3,inactive
9,C/C(=C\C(=O)OCCCCCCCCC(=O)O)C[C@@H]1OC[C@H](C[C@@H]2O[C@H]2[C@@H](C)[C@H](C)O)[C@@H](O)[C@H]1O,inactive
10,NC(=O)c1cc[n+](CC2=C(C(=O)O)N3C(=O)[C@@H](NC(=O)Cc4cccs4)[C@H]3SC2)cc1,active
11,CC(=O)O[C@H]1C[C@@]2(C)[C@@H](C[C@@H](O)[C@H]3[C@@]4(C)CC[C@@H](O)[C@@H](C)[C@@H]4CC[C@@]32C)/C1=C(\CCC=C(C)C)C(=O)O,active
12,N#C/C(=C\c1ccc(C(F)(F)F)cc1)c1c[nH]c2ccccc12,inactive
13,C[C@@H]1CN([C@@H](C)CO)C(=O)c2cc(NS(=O)(=O)c3cccs3)ccc2O[C@H]1CN(C)CC1CC1,inactive
14,C[C@H](CO)N1C[C@H](C)[C@@H](CN(C)Cc2ccc(Oc3ccccc3)cc2)Oc2ccc(NS(=O)(=O)c3ccc(F)cc3)cc2C1=O,inactive
15,CCOC(=O)c1cc2c(c(-c3cccc(Br)c3)n1)[C@@H](CCO[Si](C)(C)C(C)(C)C)N(S(=O)(=O)C(C)(C)C)C2,inactive
16,C[C@@H](N)c1ccc(F)cc1F,inactive
17,C[C@@H]1CCCCO[C@@H](CN(C)Cc2ccncc2)[C@H](C)CN([C@H](C)CO)C(=O)c2cc(NC(=O)NC3CCCCC3)ccc2O1,inactive
18,CN[C@@H]1[C@@H](O[C@H]2O[C@H](CO)[C@@H](N)[C@H](O)[C@H]2O)O[C@H]2C[C@@H](N)[C@H](O[C@H]3[C@H](O)[C@@H](O)[C@H](N)C[C@@H]3N)O[C@@H]2[C@@H]1O,inactive
